{"source": "PubChem BioAssay AID449739", "about": "(Vanderbilt High Throughput Screening Facility, 2010)", "note": "In all, about 100,000 compounds went through this assay and about 4,200 (4.2%) were called active. The sample holds actives, similar compounds and a random draw of the others, so the mix is not that of the screen.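 The calls were made as follows: active = single-dose well whose peak fluorescence ratio is a statistical outlier from its plate by either plate-standardised score or position-corrected B-score; inactive = the rest.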"}
{"target": "Voltage-dependent T-type calcium channel subunit alpha-1H (Homo sapiens) (UniProt O95180)", "sequence (O95180 whole entry, looked up)": "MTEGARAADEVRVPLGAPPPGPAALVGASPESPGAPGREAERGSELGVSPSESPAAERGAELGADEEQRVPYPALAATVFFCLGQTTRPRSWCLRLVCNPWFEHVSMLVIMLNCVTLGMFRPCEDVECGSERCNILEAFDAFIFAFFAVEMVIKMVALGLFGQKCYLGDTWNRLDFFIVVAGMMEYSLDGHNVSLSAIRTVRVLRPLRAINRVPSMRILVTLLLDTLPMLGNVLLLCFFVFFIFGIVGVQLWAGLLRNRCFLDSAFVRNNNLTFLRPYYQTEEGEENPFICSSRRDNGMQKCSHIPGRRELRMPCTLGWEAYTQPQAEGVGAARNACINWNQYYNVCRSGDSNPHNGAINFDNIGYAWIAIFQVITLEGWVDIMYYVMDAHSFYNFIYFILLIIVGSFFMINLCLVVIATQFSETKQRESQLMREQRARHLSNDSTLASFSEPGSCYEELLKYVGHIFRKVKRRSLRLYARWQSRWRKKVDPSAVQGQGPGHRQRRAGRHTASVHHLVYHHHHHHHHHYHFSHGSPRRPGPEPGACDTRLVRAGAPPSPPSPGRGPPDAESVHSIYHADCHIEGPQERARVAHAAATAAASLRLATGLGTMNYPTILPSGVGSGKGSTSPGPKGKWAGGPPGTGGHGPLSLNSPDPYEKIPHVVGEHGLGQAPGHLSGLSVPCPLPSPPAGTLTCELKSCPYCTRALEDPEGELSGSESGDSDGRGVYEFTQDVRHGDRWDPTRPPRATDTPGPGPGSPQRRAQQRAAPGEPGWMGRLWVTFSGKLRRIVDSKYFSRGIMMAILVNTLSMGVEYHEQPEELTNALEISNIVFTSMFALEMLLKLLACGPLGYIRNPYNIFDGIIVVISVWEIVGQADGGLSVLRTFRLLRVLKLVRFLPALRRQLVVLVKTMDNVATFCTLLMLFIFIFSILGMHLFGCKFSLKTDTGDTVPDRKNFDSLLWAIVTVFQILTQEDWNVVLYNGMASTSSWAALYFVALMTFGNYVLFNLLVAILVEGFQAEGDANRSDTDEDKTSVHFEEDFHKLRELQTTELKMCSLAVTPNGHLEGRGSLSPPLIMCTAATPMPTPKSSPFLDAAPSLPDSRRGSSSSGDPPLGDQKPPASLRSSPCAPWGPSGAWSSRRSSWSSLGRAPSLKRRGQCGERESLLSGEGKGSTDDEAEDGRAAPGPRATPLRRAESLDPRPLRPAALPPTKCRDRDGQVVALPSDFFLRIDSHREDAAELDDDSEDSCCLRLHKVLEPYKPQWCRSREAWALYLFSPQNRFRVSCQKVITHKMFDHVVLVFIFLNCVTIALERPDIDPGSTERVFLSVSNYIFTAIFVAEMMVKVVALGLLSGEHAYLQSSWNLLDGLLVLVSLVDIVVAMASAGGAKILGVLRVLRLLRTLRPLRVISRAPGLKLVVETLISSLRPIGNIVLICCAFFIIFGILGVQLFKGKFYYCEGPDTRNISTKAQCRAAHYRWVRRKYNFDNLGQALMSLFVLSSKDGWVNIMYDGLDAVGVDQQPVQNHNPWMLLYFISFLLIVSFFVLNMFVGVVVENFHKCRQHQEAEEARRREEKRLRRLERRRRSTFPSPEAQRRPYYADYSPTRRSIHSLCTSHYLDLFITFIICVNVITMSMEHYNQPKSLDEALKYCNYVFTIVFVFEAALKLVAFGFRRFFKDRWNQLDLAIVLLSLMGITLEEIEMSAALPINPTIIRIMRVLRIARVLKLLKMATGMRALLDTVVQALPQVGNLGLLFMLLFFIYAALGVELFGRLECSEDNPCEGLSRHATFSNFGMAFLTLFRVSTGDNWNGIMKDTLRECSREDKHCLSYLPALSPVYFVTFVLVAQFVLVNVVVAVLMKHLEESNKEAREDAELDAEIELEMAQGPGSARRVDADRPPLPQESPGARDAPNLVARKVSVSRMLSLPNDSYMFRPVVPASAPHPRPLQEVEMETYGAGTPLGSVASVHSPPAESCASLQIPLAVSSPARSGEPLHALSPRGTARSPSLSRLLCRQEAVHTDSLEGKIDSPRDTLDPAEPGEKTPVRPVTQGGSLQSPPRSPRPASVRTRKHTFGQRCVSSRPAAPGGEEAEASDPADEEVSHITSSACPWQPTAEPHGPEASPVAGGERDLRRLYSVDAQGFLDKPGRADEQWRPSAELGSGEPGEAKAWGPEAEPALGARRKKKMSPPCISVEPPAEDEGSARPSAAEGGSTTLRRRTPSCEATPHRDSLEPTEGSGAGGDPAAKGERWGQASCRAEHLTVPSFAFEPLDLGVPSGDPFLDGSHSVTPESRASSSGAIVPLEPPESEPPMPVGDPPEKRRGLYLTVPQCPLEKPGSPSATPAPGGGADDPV", "experiment": "Cav3.2 calcium influx blockers – cell-based, Fluo-4 calcium fluorescence, FDSS, MLSMR library, primary screen (AID 449739)", "details": "Cav3.2-expressing cells, at 10 µM, stronger effect = lower value"}
{"compound": "C=C1CCN([C@H](C(=O)NCc2cc(OC)c(OC)c(OC)c2)C(C)C)S(=O)(=O)c2ccccc21", "B-score": "1.03 (inactive)"}
{"compound": "CCS(=O)(=O)n1nc(-c2ccccc2)nc1SCc1ccccc1", "B-score": "-3.19 (active)"}
{"compound": "Cn1cc([N+](=O)[O-])c(C(=O)Nc2ccc3c(c2)OCCO3)n1", "B-score": "0.353 (inactive)"}
{"compound": "O=C(c1ccccc1)N1CCN(C(=O)N2CCCCC2)CC1", "B-score": "1.15 (inactive)"}
{"compound": "COc1ccc(NS(=O)(=O)c2ccc(NC(=S)NC(=O)CC(C)C)cc2)cc1", "B-score": "-2.74 (inactive)"}
{"compound": "Cc1onc(-c2ccccc2Cl)c1C(=O)OCC(=O)c1ccccc1", "B-score": "-0.332 (inactive)"}
{"compound": "O=C(CSc1nnc(-c2c[nH]c3ccccc23)o1)c1ccccc1", "B-score": "0.381 (inactive)"}
{"compound": "COCC(C)NC(=O)c1ccc(-n2nc(C(F)(F)F)cc2-c2cccs2)cc1", "note": "(configuration not stated)", "B-score": "-0.0574 (inactive)"}
{"compound": "CCOc1ccc(C(CCc2ccccc2)NC(=O)c2ccc(OC)c(OC)c2)cc1OCC", "note": "(configuration not stated)", "B-score": "-1.85 (inactive)"}
{"compound": "NC(=O)C1=C[C@@H](c2ccc3c(c2)OCO3)C[C@@H](OCCCCO)O1", "B-score": "0.476 (inactive)"}
{"compound": "CCCCn1ccnc1C(=O)c1cccc(S(=O)(=O)N2c3ccccc3CC2C)c1", "note": "(configuration not stated)", "B-score": "-5.72 (active)"}
{"compound": "CCC(CC)C(=O)N1CC(=O)Nc2ccc(Br)cc2C1c1ccccc1", "note": "(configuration not stated)", "B-score": "-4.79 (active)"}
{"compound": "CC(C)(C)NS(=O)(=O)c1ccc(NC(=O)NC2CCCCC2)cc1", "B-score": "-0.833 (inactive)"}
{"compound": "CC(C)C(=O)NC(=S)Nc1ccccc1F", "B-score": "-0.107 (inactive)"}
{"compound": "CCn1c(=O)cc(OCC(=O)NCCCN2CCN(c3cccc(Cl)c3)CC2)c2ccccc21", "B-score": "0.375 (inactive)"}
{"compound": "CSc1ccc(S(=O)(=O)NC2CCCCC2)cc1", "B-score": "-0.215 (inactive)"}
{"compound": "Cn1c(=N)n(CC(O)c2ccccc2)c2ccccc21", "note": "(configuration not stated)", "B-score": "0.141 (inactive)"}
{"compound": "CNC(=O)c1[nH]cnc1C(=O)N[C@@H](CC(C)C)C(=O)OC(C)(C)C", "B-score": "0.371 (inactive)"}
{"compound": "CCOc1ccc(S(=O)(=O)n2ccnc2)c2ccccc12", "B-score": "0.109 (inactive)"}
{"compound": "COc1ccc(NC(=S)N2N=CCC2c2ccccc2)cc1", "note": "(configuration not stated)", "B-score": "0.319 (inactive)"}
{"compound": "O=C(ON=C1CCN(S(=O)(=O)c2ccccc2)CC1)c1ccc(Cl)cc1", "B-score": "0.782 (inactive)"}
{"compound": "CC(=O)NS(=O)(=O)c1ccc(NC(=O)/C=C/c2ccccc2Cl)cc1", "B-score": "-1.8 (inactive)"}
{"compound": "COc1cc(C(=O)N2CCN(C/C=C/c3ccccc3)CC2)cc(OC)c1C", "B-score": "-0.741 (inactive)"}
{"compound": "c1ccc(-c2ccnc3nc(-n4cccc4)nn23)cc1", "B-score": "0.354 (inactive)"}
{"compound": "O=C(CSc1nnc(-c2ccco2)n1Cc1ccccc1)NC(=O)NCc1ccco1", "B-score": "-1.76 (inactive)"}
{"compound": "O=C(NCc1ccccc1)c1onc(CSc2ccncc2)c1C(=O)NCc1ccccc1", "B-score": "-0.591 (inactive)"}
{"compound": "Cc1cc(C(=O)NCCCc2ccccc2)no1", "B-score": "0.538 (inactive)"}
{"compound": "CCO[C@H]1OC(C(=O)N2CCOCC2)=C[C@@H](c2ccc3c(c2)OCO3)[C@@H]1CCCO", "B-score": "-0.694 (inactive)"}
{"compound": "Cc1nn(C)cc1C(=O)NNC(=S)Nc1ccc(Cl)cc1", "B-score": "-0.0884 (inactive)"}
{"compound": "CC(=O)c1sc(NC(=O)c2cccc3ccccc23)nc1C", "B-score": "-0.12 (inactive)"}
{"compound": "CCCC(=O)NC(C)C(c1cccs1)N1CCN(c2ccccc2)CC1", "note": "(configuration not stated)", "B-score": "-0.0337 (inactive)"}
{"compound": "Oc1c(Cl)cc(Cl)c(Cl)c1Cc1c(O)c(Cl)cc(Cl)c1Cl", "B-score": "-5.05 (active)"}
{"compound": "O=C(COc1ccc(Cl)cc1)NCCC1=CCCCC1", "B-score": "-2.12 (inactive)"}
{"compound": "CCCCCCc1cc2cc(-c3nnc(-c4ccccc4)o3)c(=O)oc2cc1O", "B-score": "-8.89 (active)"}
{"compound": "Cc1cc(C)cc(N(CC(=O)NCC2CCCO2)S(=O)(=O)c2c(C)noc2C)c1", "note": "(configuration not stated)", "B-score": "0.883 (inactive)"}
{"compound": "CCOc1ccc(N(CC(=O)OC)S(=O)(=O)c2c(C)noc2C)cc1", "B-score": "-5.9 (active)"}
{"compound": "Cc1cc(C)c2nc(NC(=O)c3ccc4c(c3)OCO4)sc2c1", "B-score": "0.981 (inactive)"}
{"compound": "CCCCCCn1c(CN2CCCC(C)C2)nc2c1c(=O)n(C)c(=O)n2C", "note": "(configuration not stated)", "B-score": "-3.75 (active)"}
{"compound": "CC(C)(C)c1ccc(C(=O)NCCC(=O)NCc2ccco2)cc1", "B-score": "-0.22 (inactive)"}
{"compound": "COc1ccc(/C=C/C(=O)Nc2c(C)nn(C)c2C)cc1COc1ccc(Br)cc1", "B-score": "-1.13 (inactive)"}
{"compound": "O=C(Cc1ccc(S(=O)(=O)N2CCOCC2)s1)NCCC(c1ccccc1)c1ccccc1", "B-score": "-6.74 (active)"}
{"compound": "Cc1ccc(Cn2c(NC(=O)c3ccco3)nc3ccccc32)cc1", "B-score": "1.58 (inactive)"}
{"compound": "O=C(NCCC1=CCCCC1)C1CCN(Cc2cnn(-c3ccccc3)c2-n2cccc2)CC1", "B-score": "-5.79 (active)"}
{"compound": "COCCNC(=O)c1ccccc1-c1nc(-c2ccccc2Cl)no1", "B-score": "-0.0406 (inactive)"}
{"compound": "C=CCn1c(SCc2c(C(=O)OC)sc(N)c2C(=O)OC)nnc1-c1ccc(Cl)cc1", "B-score": "-3.5 (active)"}
{"compound": "Cc1ccc(C)c(NC(=O)CSc2nnc(Cc3cccn3C)n2-c2ccc(F)cc2)c1", "B-score": "-2.84 (inactive)"}
{"compound": "N=c1ccn(CC(=O)NC(N)=O)c2ccccc12", "B-score": "1.07 (inactive)"}
{"compound": "CC(=O)c1cnc(SCCN2C(=O)c3ccccc3C2=O)nc1C", "B-score": "-0.173 (inactive)"}
{"compound": "CCOC(=O)Nc1ccccc1N1C(=O)c2ccccc2C1=O", "B-score": "0.477 (inactive)"}
{"compound": "CCOC(=O)c1cc2n(c1N)-c1ccccc1C2=O", "B-score": "-9.74 (active)"}
{"compound": "CCOC(=O)c1cc2n(c1C)-c1ccccc1C2=O", "B-score": "-0.985 (inactive)"}
{"compound": "CSc1nc(N(C)NC(=O)c2cccc(C)c2)c2ccccc2n1", "B-score": "-7.16 (active)"}
{"compound": "COc1ccc(C(=O)NN(C)c2nc(-c3ccccc3)cc(C)c2S(C)(=O)=O)cc1", "B-score": "1.17 (inactive)"}
{"compound": "CN(NC(=O)c1ccccc1)c1nc2ccccc2nc1C(F)(F)F", "B-score": "-0.171 (inactive)"}
{"compound": "O=C(/C=C/c1ccccc1)c1ccccc1O", "B-score": "0.49 (inactive)"}
{"compound": "CCc1ccccc1NC(=O)/C(=C/c1ccccc1)c1ccccc1", "B-score": "-4.21 (inactive)"}
{"compound": "O=C(/C=C/c1ccccc1)N/C(=C/c1ccccc1)C(=O)Nc1ccccc1O", "B-score": "-8.64 (active)"}
{"compound": "COC(=O)c1c(-c2ccsc2)oc2ccc(-c3cc(OC)c(OC)c(OC)c3)cc12", "B-score": "-0.846 (inactive)"}
{"compound": "CCO[C@@H]1OC(C(=O)N2CCOCC2)=C[C@H](C)[C@H]1CCCO", "B-score": "0.155 (inactive)"}
{"compound": "Cc1ccc(NC(=O)N2CCSc3ccccc32)cc1", "B-score": "-0.746 (inactive)"}
{"compound": "Cc1ccc(CN(N=Nc2nonc2N)c2nonc2N)c(C)c1", "B-score": "-6.83 (active)"}
{"compound": "c1ccc(COc2ccccc2CNCc2cccnc2)cc1", "B-score": "-0.314 (inactive)"}
{"compound": "CC1(C)CC(=O)C(C=NCCN2CCN(C(=S)Nc3cccc(Cl)c3)CC2)=C(O)C1", "B-score": "-0.563 (inactive)"}
{"compound": "Cc1ccc(C)c(CSc2nc(-c3ccco3)nc3c2c(=O)n(C)c(=O)n3C)c1", "B-score": "-0.668 (inactive)"}
{"compound": "COc1ccc(CNC(=O)C2CC(c3ccc(C(F)(F)F)cc3)=NO2)cc1", "note": "(configuration not stated)", "B-score": "-2.34 (inactive)"}
{"compound": "O=C(C1=C[C@H](c2coc3ccccc3c2=O)C[C@H](OCc2ccc(CO)cc2)O1)N1CCN(Cc2ccccc2)CC1", "B-score": "-1.94 (inactive)"}
{"compound": "O=C1NC[C@@H](Cc2ccc(O)cc2)N(CCc2cccc(F)c2)C1=O", "B-score": "-1.22 (inactive)"}
{"compound": "CCN1C(=O)N[C@@H](c2ccccc2)C(C(=O)OC)=C1C", "B-score": "-0.116 (inactive)"}
{"compound": "COCCN1C(=O)N[C@@H](c2ccccc2)C(C(=O)OC)=C1C", "B-score": "0.0333 (inactive)"}
{"compound": "COC(=O)C1=C(C)N(C)C(C)=C(C(=O)OC)C1c1cccc(Br)c1", "B-score": "-4.38 (active)"}
{"compound": "CCc1ccc(/C=N/NC(=O)c2ccc(OC3CCCC3)cc2)s1", "B-score": "-0.109 (inactive)"}
{"compound": "CCOC(=O)C1=C(CN2CCc3ccccc32)NC(=O)NC1c1cccc([N+](=O)[O-])c1", "note": "(configuration not stated)", "B-score": "-1.81 (inactive)"}
{"compound": "CCOC(=O)C1=C(CN2CCc3ccccc32)NC(=O)NC1c1ccc(Cl)cc1", "note": "(configuration not stated)", "B-score": "-5.78 (active)"}
{"compound": "CCOC(=O)C1=C(CN2CCc3ccccc32)NC(=O)NC1c1cc(C)ccc1C", "note": "(configuration not stated)", "B-score": "0.647 (inactive)"}
{"compound": "O=C(c1ccco1)N1CCN(C(=O)C2c3ccccc3Oc3ccccc32)CC1", "B-score": "0.29 (inactive)"}
{"compound": "COc1ccccc1NC(=O)[C@H](COCc1ccccc1)NC(=O)OC(C)(C)C", "B-score": "-4.41 (active)"}
{"compound": "Cc1ccccc1CS(=O)(=O)CC1(O)CCN(C(=O)c2cccc(C(F)(F)F)c2)CC1", "B-score": "0.394 (inactive)"}
{"compound": "CCN(c1ccccc1)S(=O)(=O)c1ccc(NC(=O)C(C)(C)C)cc1", "B-score": "-0.778 (inactive)"}
{"compound": "O=C(O)/C=C/C(=O)Nc1ccc(F)cc1F", "B-score": "0.769 (inactive)"}
{"compound": "CC(NC(=O)c1cc(-c2ccccc2)on1)c1ccccc1", "note": "(configuration not stated)", "B-score": "0.962 (inactive)"}
{"compound": "COC(=O)c1ccccc1OCC(=O)N1CCN(c2ccc(Cl)cc2)CC1", "B-score": "-1.9 (inactive)"}
{"compound": "CCOC(=O)C1Nc2ccc(C(F)(F)F)cc2C2C=CCC12", "note": "(configuration not stated)", "B-score": "-0.137 (inactive)"}
{"compound": "CN(C)/C=C(\\C#N)C(=O)c1cccnc1Oc1ccc(F)cc1F", "B-score": "0.526 (inactive)"}
{"compound": "CC(C)N(c1ccccc1)c1ncnc(NCCC(=O)O)c1[N+](=O)[O-]", "B-score": "0.156 (inactive)"}
{"compound": "COc1ccc(Br)cc1/C=N/n1c(C)nnc1C", "B-score": "0.564 (inactive)"}
{"compound": "O=C(CN1CCOCC1)Nc1ccccc1", "B-score": "-0.393 (inactive)"}
{"compound": "Cc1ccc(/C=N/NC(=O)c2sccc2OCc2ccc(F)cc2)cc1", "B-score": "-0.514 (inactive)"}
{"compound": "Cc1c(CCO)c(=O)[nH]n1C(=O)c1c(F)cccc1F", "B-score": "0.442 (inactive)"}
{"compound": "COc1ccc(C(=O)Nc2ccc(S(=O)(=O)NC(C)C)cc2)cc1", "B-score": "1.46 (inactive)"}
{"compound": "CCOc1ccc(N(CC(=O)NCc2ccc(OC)cc2)S(=O)(=O)c2c(C)noc2C)cc1", "B-score": "0.15 (inactive)"}
{"compound": "Cc1[nH]n(-c2cccc(Cl)c2)c(=O)c1-c1ccc(Cl)cc1", "B-score": "-7.48 (active)"}
{"compound": "Cc1cccc2cc(C#N)c(N3CCCC3)nc12", "B-score": "-0.395 (inactive)"}
